A short description of test [1]: NS1 protein of Zika virus - qHTS assay to identify small molecule inhibitors in human HEK 293 cells (AID 1347053). Further: nearly all actives have a fitted effect of over 55% in size. The method, boiled down: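 Inhibition of NS1 expression was scored in HEK 293 cells given compound 1 h ahead of MR766 virus (MOI = 0.5). Following 24 h at 37 C, two anti-NS1 antibodies generated a TR-FRET signal, scaled between uninfected and infected controls.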

Test [2] is described as follows: qHTS of pediatric cancer cell lines to identify multiple opportunities for drug repurposing: Primary screen for TC32 cells (AID 1347089). Further: nearly all actives have a fitted effect of over 60% in size. The method, boiled down:
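A viability screen of TC32 cells was run over 48 h, with primary MIPE doses spanning 0.78 nM–46 µM and NPC doses 0.59 nM–46 µM. ATP luminescence (CellTiter-Glo) served as the read-out.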

The nature of test [3]: qHTS of pediatric cancer cell lines to identify multiple opportunities for drug repurposing: Primary screen for DAOY cells (AID 1347090). Further: nearly all actives have a fitted effect of over 55% in size. The method, boiled down:
(§1)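 Eight- or eleven-point concentration series, 48 h treatment at 37 degrees C in growth media; readout CellTiter-Glo luminescence. Potency and efficacy were taken from the concentration-response curves.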

Test [4] can be described thus: qHTS of pediatric cancer cell lines to identify multiple opportunities for drug repurposing: Primary screen for SJ-GBM2 cells (AID 1347091). The gist of the method: as §1
Test [5] in a line: qHTS of pediatric cancer cell lines to identify multiple opportunities for drug repurposing: Primary screen for A673 cells (AID 1347092). Further: nearly all actives have a fitted effect of over 45% in size. The method, boiled down: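 Titration-based qHTS on A673 cells: MIPE compounds spanned 11 points (0.78 nM to 46 µM final), NPC compounds 8 points (0.59 nM to 46 µM final). Viability after 48 h was measured by ATP luminescence.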
Test [6] is described as follows: qHTS of pediatric cancer cell lines to identify multiple opportunities for drug repurposing: Primary screen for SK-N-MC cells (AID 1347093). The method, boiled down:
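Metabolically active cells were quantified by ATP-dependent luminescence (CellTiter-Glo, 15 min at room temperature) following 48 h treatment. Cells had been plated at 500-1,000 per well and settled for 5 h beforehand.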

Test [7] can be described thus: qHTS of pediatric cancer cell lines to identify multiple opportunities for drug repurposing: Primary screen for BT-37 cells (AID 1347094). The method, boiled down: (§2)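 Viability was measured as metabolically active cells after 48 hours of treatment, read by CellTiter-Glo luminescence. Compounds were tested at multiple final concentrations, giving concentration-response curves.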

Test [8] can be described thus: qHTS of pediatric cancer cell lines to identify multiple opportunities for drug repurposing: Primary screen for NB-EBc1 cells (AID 1347095). The method, boiled down:
as §2

Inconclusive results are not listed. The source made the active and inactive calls. The call rests on the fitted dose curve; in most records, active means well fitted curve in the direction sought with a large enough effect; inconclusive means small, poorly fitted or top-dose-only effect, or another doubt; inactive means no such curve, though single readings can be large; an effect the other way counts as inactive or inconclusive.
Potency means the concentration at half of the fitted maximal effect.

In the case of `O=C(CCCCCCNC(=O)c1cnc(N(c2ccccc2)c2ccccc2)nc1)NO`, the Potency result in test [1] was “inactive”. Further, the Potency in test [2] is 18600 nM (active); in test [3] it was 18700 nM (active); in test [4], 5260 nM (active); in test [5], 9350 nM (active); in test [6], 2960 nM (active); in test [7], 15300 nM (active). Also, the Potency in test [8] was 4180 nM (active).

For `O=C(O)Cn1nnc(-c2cc(N3CCC(Oc4cc(F)ccc4Br)CC3)no2)n1`, the Potency entry in test [2], in test [3] and in test [8] was “inactive” each time. Besides, the Potency in test [4] is 469 nM (active); in test [5], 372 nM (active).

On to `NC1(Cc2ccc(Cl)cc2)CCN(c2ncnc3[nH]ccc23)CC1`, for which the Potency in test [4] is 5260 nM (active); in test [5], 14800 nM (active); in test [6], 3320 nM (active); in test [8], 11800 nM (active).

Take `CC(C)(O)CCc1ccc(OCc2cc(-c3cccc(OC(F)F)c3)c3ncccc3c2)cc1`: the Potency result in test [2], in test [3], in test [4], in test [5], in test [7] and in test [8] was “inactive” in each case.

Take `CCn1cc(-c2ccnc3[nH]c(-c4cccc(CN(C)C)c4)cc23)c(-c2ccc(NC(=O)N(C)C)cc2)n1`: the Potency in test [2] is 104 nM (active); in test [3], 5900 nM (active); in test [5], 4690 nM (active); in test [6] it was 46.9 nM (active); in test [7], 19300 nM (active); in test [8], 469 nM (active).

Regarding `Nc1ccc(S(=O)(=O)Nc2ncccn2)cc1`, the Potency result in test [1], in test [2], in test [3], in test [5] and in test [8] was “inactive” each time. Moreover, in test [6], the Potency is 23500 nM (active).

Consider `COc1ccc2c(OCc3nnc4ccc(-c5ccccc5)nn34)ccnc2c1`, for which the Potency entry in test [1], in test [2], in test [3], in test [6] and in test [8] was “inactive” in each case.

As for `CNC(=O)CN1CCC(Oc2cc3c(Nc4cccc(Cl)c4F)ncnc3cc2OC)CC1`, the Potency was 930 nM (active) in test [2]; 9.3 nM (active) in test [3]; 5.3 nM (active) in test [6]; 1 nM (active) in test [7]; 6.6 nM (active) in test [8].

Consider `COc1cc(C(=O)N2CCC(N3CCN(C)CC3)CC2)ccc1Nc1ncc2c(n1)N(C)c1ccccc1C(=O)N2C`, for which the Potency in test [4] is 18700 nM (active); in test [5], 11800 nM (active); in test [6], 10500 nM (active); in test [7], 15300 nM (active); in test [8], 16600 nM (active).

On to `COCCOc1ccc2c(c1)ncn2-c1ccc2cccc(N3CCC(N)CC3)c2n1`, for which the Potency in test [3] is 23500 nM (active); in test [4], 11800 nM (active); in test [5] it was 4690 nM (active); in test [8] it was 23500 nM (active).

On to `COc1cccc(-c2ccc(NC(=O)C3=C(C(=O)O)CCC3)c(F)c2)c1`, for which the Potency in test [1] is 2090 nM (active); in test [4], 11800 nM (active); in test [5], 5900 nM (active); in test [6], 1320 nM (active); in test [7], 19300 nM (active); in test [8], 3720 nM (active).

Turning to `CC[C@@]1(O)C(=O)OCc2c1cc1n(c2=O)Cc2cc3cc(O)ccc3nc2-1`, the Potency was 33.2 nM (active) in test [1]; 41.5 nM (active) in test [2]; 118 nM (active) in test [3]; 23.5 nM (active) in test [4]; 29.6 nM (active) in test [5]; 13.2 nM (active) in test [6]. For the same compound, the results for the Potency in test [7] and in test [8] were 21.7 nM (active) and 11.8 nM (active), respectively.

`Nc1cccc(-c2cc3c(Oc4cccc(O)c4)ncnc3[nH]2)c1`: the Potency result in test [1] is “inactive”. The Potency in test [3] is 7430 nM (active); in test [4], 20900 nM (active); in test [6] it was 1050 nM (active); in test [8], 3720 nM (active).

As to `COc1cc(Nc2ncc(F)c(Nc3ccc4c(n3)N(COP(=O)(O)O)C(=O)C(C)(C)O4)n2)cc(OC)c1OC`, the Potency entry in test [1], in test [2] and in test [7] was “inactive” in each case. Further, the Potency was 2960 nM (active) in test [5], 1320 nM (active) in test [6] and 935 nM (active) in test [8].

Turning to `Cc1nc2ccc(CN(C)c3ccc(C(=O)N[C@@H](CCC(=O)O)C(=O)O)s3)cc2c(=O)[nH]1`, in test [1], the Potency result is “inactive”. Further, the Potency in test [2] is 131 nM (active); in test [5], 59 nM (active); in test [6], 10.5 nM (active); in test [8], 42.2 nM (active).

With `CCC1=C[C@@H]2CN(C1)Cc1c([nH]c3ccccc13)[C@@](C(=O)OC)(c1cc3c(cc1OC)N(C)[C@@H]1[C@@](O)(C(=O)OC)[C@H](OC(C)=O)[C@]4(CC)C=CCN5CC[C@]31[C@@H]54)C2`, the Potency in test [1] is 4180 nM (active); in test [2], 104 nM (active); in test [3] it was 187 nM (active); in test [4] it was 33.2 nM (active); in test [5], 9.3 nM (active); in test [7], 43.2 nM (active). For the same compound, the Potency in test [8] is 235 nM (active).

With `CC(C)(C)NC(=O)[C@H]1CN(Cc2cccnc2)CCN1C[C@@H](O)C[C@@H](Cc1ccccc1)C(=O)N[C@H]1c2ccccc2C[C@H]1O`, the Potency entry in test [2] is “inactive”. The Potency in test [6] is 118 nM (active).

In the case of `Cc1c(NC(=O)OC[C@@H]2COCCN2)cn2ncnc(Nc3ccc4c(cnn4Cc4cccc(F)c4)c3)c12`, the Potency entry in test [2] is “inactive”. The Potency in test [3] is 74.3 nM (active); in test [5] it was 46.9 nM (active); in test [6], 93.5 nM (active).

Regarding `CCc1cc2c(cc1N1CCC(N3CCOCC3)CC1)C(C)(C)c1[nH]c3cc(C#N)ccc3c1C2=O`, the Potency entry in test [1], in test [2], in test [3], in test [4], in test [5] and in test [7] was “inactive” each time.

In the case of `COc1c(OCCCN2CCOCC2)ccc2c3n(c(=NC(=O)c4cnc(N)nc4)nc12)CCN3`, the Potency in test [2] is 2550 nM (active); in test [4], 2040 nM (active); in test [5] it was 162 nM (active); in test [6], 28.8 nM (active); in test [8] it was 102 nM (active).

Turning to `COc1c(N2C[C@@H]3CCCN[C@H]3C2)c(F)cc2c(=O)c(C(=O)O)cn(C3CC3)c12`, the Potency result in test [1], in test [2], in test [3], in test [4], in test [5] and in test [6] was “inactive” each time. Also, the Potency entry in test [7] and in test [8] was “inactive” in each case.

With `Cc1coc2c1C(=O)C(=O)c1c-2ccc2c1CCCC2(C)C`, the Potency entry in test [1] and in test [2] was “inactive” throughout. Moreover, the Potency was 5900 nM (active) in test [4], 8330 nM (active) in test [6], 21700 nM (active) in test [7] and 8330 nM (active) in test [8].

Turning to `COc1cc2c(NC3CCN(C(C)C)CC3)nc(C3CCCCC3)nc2cc1OCCCN1CCCC1`, the Potency entry in test [1] and in test [2] was “inactive” throughout. The Potency is 18700 nM (active) in test [3]; 23500 nM (active) in test [4]; 5900 nM (active) in test [5]; 29600 nM (active) in test [6]; 30600 nM (active) in test [7].

For `C=CC(=O)N1CCC[C@@H](n2nc(-c3ccc(Oc4ccccc4)cc3)c3c(N)ncnc32)C1`, the Potency entry in test [2] is “inactive”. Besides, the Potency in test [3] was 23500 nM (active); in test [5] it was 9350 nM (active); in test [8] it was 10500 nM (active).

Take `COc1cc2c(cc1-c1c(C)noc1C)ncc1[nH]c(=O)n([C@H](C)c3ccccn3)c12`: the Potency result in test [1] was “inactive”. Further, the Potency in test [3] was 18700 nM (active); in test [4] it was 16600 nM (active); in test [5], 4690 nM (active); in test [6] it was 1180 nM (active); in test [7], 17200 nM (active); in test [8] it was 16600 nM (active).

In the case of `Nc1ccn([C@@H]2O[C@H](CO)[C@H](O)C2(F)F)c(=O)n1`, the Potency was 743 nM (active) in test [1]; 117 nM (active) in test [2]; 1870 nM (active) in test [3]; 235 nM (active) in test [4]; 18.7 nM (active) in test [5]; 1320 nM (active) in test [6]. Further, the Potency in test [8] was 935 nM (active).

For the origin of these results see PubChem BioAssay (NCATS).
